Measurements published in PubChem BioAssay.
The source made the active and inactive calls. Cut-off read from the data, not from the text of the source, unless noted: active = inhibition above about 28%; inactive = the rest.

What was measured:
[1] = StAR promoter reporter inhibitors, counter-screen for LRH-1 inverse agonist project, cell-based, luminescence, high throughput (AID 651611); settings: StAR promoter luciferase reporter counterscreen, at 3.6 µM, stronger effect = higher value
[2] = target: Nuclear receptor subfamily 5 group A member 2 (Homo sapiens) (UniProt O00482); test: LRH-1 (NR5A2) inverse agonists, retest, confirmation, cell-based, luminescence (AID 651613; in the data active = inhibition above about 42%;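 note: HEK293T cells co-transfected with LRH-1 and StAR promoter luciferase reporter; 0% = vehicle wells and 100% = parental cells lacking receptor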); settings: cell-based LRH-1 luciferase reporter, inverse agonism; at 3.6 µM; stronger effect = higher value
Nuclear receptor subfamily 5 group A member 2 (Homo sapiens), sequence (O00482 whole entry, looked up): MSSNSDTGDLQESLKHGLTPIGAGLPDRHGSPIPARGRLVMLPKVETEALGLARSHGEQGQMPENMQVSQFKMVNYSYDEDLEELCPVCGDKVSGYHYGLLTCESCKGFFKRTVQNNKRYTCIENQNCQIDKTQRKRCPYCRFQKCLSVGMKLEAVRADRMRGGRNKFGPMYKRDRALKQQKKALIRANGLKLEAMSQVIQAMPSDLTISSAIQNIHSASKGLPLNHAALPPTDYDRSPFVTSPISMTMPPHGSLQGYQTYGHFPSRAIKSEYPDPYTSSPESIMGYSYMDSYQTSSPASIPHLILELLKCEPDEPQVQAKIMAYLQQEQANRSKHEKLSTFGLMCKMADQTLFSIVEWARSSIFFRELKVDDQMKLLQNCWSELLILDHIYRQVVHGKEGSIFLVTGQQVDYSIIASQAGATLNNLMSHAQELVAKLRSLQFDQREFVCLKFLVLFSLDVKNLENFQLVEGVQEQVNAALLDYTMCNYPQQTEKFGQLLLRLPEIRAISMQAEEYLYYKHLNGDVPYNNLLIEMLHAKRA

[3] = target: Steroidogenic factor 1 (Homo sapiens) (UniProt Q13285); test: SF1 (NR5A1) inverse agonists, counter-screen for LRH-1 inverse agonist project, cell-based, luminescence, high throughput (AID 651614; in the data active = inhibition above about 44%;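 note: cells cotransfected with StAR promoter reporter and SF1 expression vector; 0% = vehicle on cells with receptor and 100% = vehicle on cells lacking receptor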); settings: cell-based SF1 luciferase reporter, at 3.6 µM, stronger effect = higher value
Steroidogenic factor 1 (Homo sapiens), sequence (Q13285 whole entry, looked up, the tested form may be a part): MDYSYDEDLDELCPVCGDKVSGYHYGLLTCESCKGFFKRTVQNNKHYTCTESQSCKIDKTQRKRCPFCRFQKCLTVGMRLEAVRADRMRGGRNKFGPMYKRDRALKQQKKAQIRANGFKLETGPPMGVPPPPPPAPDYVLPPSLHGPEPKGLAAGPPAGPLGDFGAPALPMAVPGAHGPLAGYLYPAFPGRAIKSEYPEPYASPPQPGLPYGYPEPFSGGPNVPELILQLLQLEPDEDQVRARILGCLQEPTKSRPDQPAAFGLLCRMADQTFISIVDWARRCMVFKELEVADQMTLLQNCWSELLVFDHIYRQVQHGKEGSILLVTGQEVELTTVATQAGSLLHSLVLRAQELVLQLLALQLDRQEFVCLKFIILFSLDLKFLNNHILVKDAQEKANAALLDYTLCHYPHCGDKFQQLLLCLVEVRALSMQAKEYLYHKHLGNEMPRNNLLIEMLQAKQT

[4] = VP16 transactivation reporter inhibitors, counter-screen for LRH-1 inverse agonist project, cell-based, luminescence, high throughput (AID 651615; in the data active = inhibition above about 33%); settings: Gal4-VP16 luciferase reporter cells, at 3.6 µM, stronger effect = higher value

Compound	inhibition [1]	inhibition [2]	inhibition [3]	inhibition [4]
Cc1ccc2[nH]c(C)c(/C=C/c3cc[n+](C)cc3)c2c1	39.2% (active)	77.4% (active)	67.3% (active)	67.8% (active)
Cc1c(OCC(=O)NCCCN2CCOCC2)ccc2c(-c3ccccc3)cc(=O)oc12	2.78% (inactive)	37.8% (inactive)	36.5% (inactive)	5.76% (inactive)
CCn1c(=O)[nH]c(=O)c2c(N)c(C(=O)c3cc(F)ccc3F)sc21	10.4% (inactive)	59.5% (active)	54.2% (active)	10.3% (inactive)
Cc1cccc(C(=O)N[C@H](C(=O)Nc2ncc(C)s2)C(C)C)c1	35.8% (active)	58.7% (active)	39.8% (inactive)	8.22% (inactive)
Cc1ccccc1NC(=O)c1ccc([N+](=O)[O-])o1	8.33% (inactive)	64.8% (active)	57.6% (active)	-16% (inactive)
COc1cc(-c2nc(C(=O)NCC3CCCO3)cc3c2[nH]c2ccccc23)cc(OC)c1OC (configuration not stated)	62.5% (active)	49.6% (active)	39.1% (inactive)	2.55% (inactive)
O=C(COc1ccc(F)c(Cl)c1)Nc1ccc(N2CCOCC2)cc1	3.59% (inactive)	36% (inactive)	39% (inactive)	3.92% (inactive)
Cc1ccccc1N=C1NC(=O)/C(=C/c2cccnc2)S1	13.1% (inactive)	39.8% (inactive)	40.2% (inactive)	8.55% (inactive)
O=C(Nc1cc(-c2nc3ncccc3o2)ccc1Cl)c1ccc([N+](=O)[O-])o1	15.3% (inactive)	52.2% (active)	53.2% (active)	-25.6% (inactive)
COc1cc(C(=O)OCC(=O)Nc2ccc(N3CCOCC3)cc2)ccc1OCC(C)C	14.1% (inactive)	54.5% (active)	65.5% (active)	-7.28% (inactive)
COc1cc(-c2noc(C)c2/C=C/c2ccc(N)cc2)cc(OC)c1OC	64.6% (active)	38.5% (inactive)	55.2% (active)	-29.3% (inactive)
COc1ccc2c(c1)c[n+](C)c1c3cc(OC)c(OC)cc3ccc21	12.1% (inactive)	58.3% (active)	56.5% (active)	68.9% (active)
Cc1c(NC(=O)c2ccc([N+](=O)[O-])o2)cccc1-c1nc2ncccc2o1	13.3% (inactive)	66.2% (active)	58.7% (active)	-13.2% (inactive)
Cc1ccc(NNC(N)=S)cc1Cl	11.6% (inactive)	53.4% (active)	50.5% (active)	1.11% (inactive)
O=C(Nc1ccc(S(=O)(=O)N2CCCC2)cc1)c1ccc([N+](=O)[O-])o1	26.2% (inactive)	58.8% (active)	62.7% (active)	15.1% (inactive)
NC(=S)N/N=C/c1ccc(-n2nncc2-c2ccc(Cl)cc2)cc1	12% (inactive)	51.6% (active)	56.4% (active)	6.68% (inactive)
N#Cc1ccccc1NC(=O)c1ccccc1OCC(=O)Nc1ccc2c(c1)oc1ccccc12	13.3% (inactive)	33.9% (inactive)	23.9% (inactive)	4.76% (inactive)
O=C(Nc1ccccc1C(=O)NCCCn1ccnc1)c1ccccc1	14.8% (inactive)	53.6% (active)	42.1% (inactive)	-3.84% (inactive)
O=C(Nc1c(F)cccc1F)c1cnc(N2CCN(c3ccccn3)CC2)c2ccccc12	41.4% (active)	41% (inactive)	35.2% (inactive)	17.4% (inactive)
COc1cc2c(cc1OC)C(c1ccc(-c3ccc(Cl)cc3Cl)o1)=NCC2	36.4% (active)	58.4% (active)	61% (active)	62.5% (active)
O=C(Nc1ccc(Cc2ccncc2)cc1)c1cc(F)c(F)cc1Cl	-0.62% (inactive)	44.2% (active)	37.9% (inactive)	10.3% (inactive)
Cc1no[n+]([O-])c1COc1ccc(/C=C2\NC(=S)NC2=O)cc1	-5.62% (inactive)	48.3% (active)	45.9% (active)	-19.4% (inactive)
COc1cc(C(=O)NC2CCN(C)CC2)ccc1Nc1ncc2c(n1)N(C1CCCCC1)CCC(=O)N2C	60.6% (active)	54.4% (active)	40% (inactive)	-159% (inactive)
Cc1ccc(S(=O)(=O)NCc2ccncc2)c(C)c1C	17.9% (inactive)	56.9% (active)	59.5% (active)	53.4% (active)
O=C(CSc1n[nH]c(-c2ccccc2)n1)Nc1ccc(N2CCOCC2)cc1	1.99% (inactive)	56.6% (active)	49% (active)	-15.3% (inactive)
Cc1nc2ccc(NS(=O)(=O)c3ccc4c(c3)OCCO4)cc2s1	7.73% (inactive)	56.4% (active)	57.4% (active)	52.6% (active)
O=C(Nc1nnc(C2=COCCO2)o1)c1ccc([N+](=O)[O-])s1	18.6% (inactive)	49.4% (active)	40.3% (inactive)	-6.2% (inactive)

Compound	inhibition [1]	inhibition [2]	inhibition [3]	inhibition [4]
COc1ccc(NC(=O)CN2C(=O)NC3(CCCc4ccccc43)C2=O)c(OC)c1 (configuration not stated)	12.3% (inactive)	50.9% (active)	42% (inactive)	-6.1% (inactive)
Oc1ccc2ccccc2c1C=NCc1ccccc1	22.8% (inactive)	15.3% (inactive)	16.9% (inactive)	3.34% (inactive)
N#CCSc1ccccc1NC(=O)CN1C(=O)C2CC=CCC2C1=O (configuration not stated)	10.9% (inactive)	58.1% (active)	60.2% (active)	-7.26% (inactive)
CC(=O)Nc1ccc(-c2c(C)cc3oc(=O)cc(-c4ccccc4)c3c2C)cc1	15.9% (inactive)	57.9% (active)	58.9% (active)	-2.96% (inactive)
Nc1nc(-c2ccccc2)[nH]c(=O)c1N=O	18.9% (inactive)	54% (active)	49.4% (active)	-10.9% (inactive)
Cn1cc(Cl)c(C(=O)OCC(=O)Nc2ccc(S(N)(=O)=O)cc2)n1	10.9% (inactive)	55.2% (active)	50.4% (active)	-12.4% (inactive)
COc1ccc(CC(=O)Nc2ccncc2Cl)cc1	7.9% (inactive)	57.3% (active)	49.8% (active)	43% (active)
CCCc1cc(=O)oc2cc(OCC(=O)NCCc3ccc(S(N)(=O)=O)cc3)ccc12	9.29% (inactive)	50.9% (active)	51.1% (active)	4.44% (inactive)
O=C(c1cc(COc2cccc3cnccc23)on1)N1CCCC(CCCO)C1 (configuration not stated)	35.4% (active)	66.4% (active)	70.5% (active)	63.5% (active)
Cc1ccc(NC(=O)CSc2nnc([C@@H]3CCCN3C(=O)OC(C)(C)C)o2)c(C)c1	13.8% (inactive)	58% (active)	54.5% (active)	-1.31% (inactive)
O=C(c1ccc([N+](=O)[O-])s1)N1CCN(c2ncccn2)CC1	1.48% (inactive)	30.8% (inactive)	41.5% (inactive)	4.85% (inactive)
Clc1ccc2c(c1)-c1ccccc1C1=NCCN12	51.8% (active)	90.7% (active)	70.4% (active)	64.1% (active)
CC(C(=O)OCC(=O)Nc1ccc2c(c1)OCO2)N1C(=O)c2ccccc2C1=O (configuration not stated)	-2.26% (inactive)	49.2% (active)	48.2% (active)	-12.4% (inactive)
CC(C(=O)N1CCCc2c1c(=O)oc1ccc(O)cc21)N1CCc2ccccc2C1 (configuration not stated)	3.35% (inactive)	48.5% (active)	32.4% (inactive)	-3.51% (inactive)
CC(=O)Oc1ccc(N(C(C)=O)S(=O)(=O)c2ccccc2)c2ccccc12	13% (inactive)	31.6% (inactive)	34.9% (inactive)	-3.17% (inactive)
COc1ccc(N2C(=O)C(Cl)=C(N3CCOCC3)C2=O)cc1	6.88% (inactive)	34.9% (inactive)	7.54% (inactive)	7.03% (inactive)
O=C(Nc1ccc(C(=O)N2CCOCC2)cc1)c1cccc([N+](=O)[O-])c1	1.39% (inactive)	48.4% (active)	41.9% (inactive)	-0.69% (inactive)
Nn1c(SCC(=O)Nc2c(F)cc(F)cc2Br)nnc1C1CCCCC1	6.71% (inactive)	38.9% (inactive)	27.5% (inactive)	-6% (inactive)
O=C(CN1C(=O)NC2(CCCC2)C1=O)NCCc1ccc(F)cc1	15.3% (inactive)	44.2% (active)	40.8% (inactive)	5.08% (inactive)
Cc1ccccc1NC(=S)NCc1ccc2[nH]c3c(c2c1)CCCC3	-0.36% (inactive)	17.9% (inactive)	28.9% (inactive)	9.36% (inactive)
O=C(Nc1ccccc1)c1oc2ccccc2c1NC(=O)C1CC1	3.25% (inactive)	52.8% (active)	50.5% (active)	1.67% (inactive)
CC[n+]1ccc(/C=C/c2ccc(N(C)C)cc2)c2ccccc21	77.7% (active)	110% (active)	94.1% (active)	91.1% (active)
COCC(C)n1c(-c2ccc3c(c2)NC(=O)CO3)csc1=Nc1ccc(OC(F)F)cc1 (configuration not stated)	10.3% (inactive)	79.3% (active)	69.3% (active)	34.4% (active)
O=C1CCc2cc(OCCCCc3nnnn3C3CCCCC3)ccc2N1	12.9% (inactive)	54% (active)	49.8% (active)	9.24% (inactive)
CS(=O)(=O)N1Cc2cc(C(=O)NCC3CC3)nc(-c3cccc(-c4cccnc4)c3)c2[C@@H]1CCO	8.47% (inactive)	49.4% (active)	47.5% (active)	-12.3% (inactive)
CN(C)c1ccc(CNc2ncnc3sccc23)cc1	2.38% (inactive)	71% (active)	47.9% (active)	42.5% (active)
